From the supplement of paper PMC11732987, “Enantioselective OTUD7B fragment discovery through chemoproteomics screening and high-throughput optimisation” (Communications Chemistry, 2025)

Columns and labels:
Test in all cases: log2 ratio of Biotin-Ahx-Ub-VS probe labelling (fragment/DMSO); higher = less target engagement (more negative = stronger competition), active = hit call of the paper (q ≤ 0.05, log2 ratio ≤ -1)
Conditions in all cases: compound concentration: 200 uM; treatment time: 3 h
OTUD6B = biological target: T1, OTUD6B (UniProt Q8N6M0)
T1 sequence (whole entry): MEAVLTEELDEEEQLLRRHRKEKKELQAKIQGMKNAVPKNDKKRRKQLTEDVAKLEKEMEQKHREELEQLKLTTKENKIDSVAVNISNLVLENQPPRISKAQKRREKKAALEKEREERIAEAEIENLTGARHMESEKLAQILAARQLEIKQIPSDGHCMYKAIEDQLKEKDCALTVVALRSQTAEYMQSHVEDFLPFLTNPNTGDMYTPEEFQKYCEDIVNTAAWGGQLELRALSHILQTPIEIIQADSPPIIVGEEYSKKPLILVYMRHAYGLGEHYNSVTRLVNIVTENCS
In short: (§1)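 Labelling with Biotin-Ahx-Ub-VS (0.5 µM final, 1 h) followed a 3 h triplicate treatment of HEK293T lysate (495 µg per sample, Tris/CHAPS/IGEPAL buffer with protease inhibitors) with fragment at 200 µM or vehicle. Labelled DUBs were NeutrAvidin-enriched, digested with LysC and trypsin, and run by diaPASEF LC-MS/MS. The values, average log2 fragment/vehicle ratios by unpaired t-test, come from global-median-normalised Spectronaut label-free quantities. Proteins with ≥2 unique peptides were used.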

OTUD7B = biological target: T2, OTUD7B (UniProt Q6GQQ9)
T2 sequence (whole entry): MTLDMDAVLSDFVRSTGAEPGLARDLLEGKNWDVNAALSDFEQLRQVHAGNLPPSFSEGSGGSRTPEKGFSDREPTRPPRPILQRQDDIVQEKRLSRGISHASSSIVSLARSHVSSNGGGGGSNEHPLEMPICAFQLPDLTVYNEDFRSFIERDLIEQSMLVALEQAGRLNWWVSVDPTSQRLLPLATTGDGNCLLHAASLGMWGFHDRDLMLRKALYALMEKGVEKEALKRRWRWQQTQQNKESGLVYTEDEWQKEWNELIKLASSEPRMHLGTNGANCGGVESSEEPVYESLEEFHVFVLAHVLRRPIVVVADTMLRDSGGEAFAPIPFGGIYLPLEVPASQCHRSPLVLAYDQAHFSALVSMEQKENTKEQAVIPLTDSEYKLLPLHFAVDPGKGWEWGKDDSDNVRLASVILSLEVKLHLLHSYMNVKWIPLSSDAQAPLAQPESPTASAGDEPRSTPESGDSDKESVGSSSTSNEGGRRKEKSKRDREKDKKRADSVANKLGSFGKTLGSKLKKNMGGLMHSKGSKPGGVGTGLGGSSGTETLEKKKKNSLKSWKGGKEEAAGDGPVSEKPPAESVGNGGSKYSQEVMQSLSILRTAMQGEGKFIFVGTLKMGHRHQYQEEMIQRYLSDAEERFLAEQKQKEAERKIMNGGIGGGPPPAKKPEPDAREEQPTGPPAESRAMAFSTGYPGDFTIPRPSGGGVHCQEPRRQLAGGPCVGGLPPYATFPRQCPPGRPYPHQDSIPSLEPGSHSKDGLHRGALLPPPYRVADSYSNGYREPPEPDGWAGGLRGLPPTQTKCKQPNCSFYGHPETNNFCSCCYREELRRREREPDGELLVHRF
In short: as §1

PRPF8 = PRPF8 (UniProt Q6P2Q9)
In short: as §1

PSMD7 = biological target: T3, PSMD7 (UniProt P51665)
T3 sequence (whole entry): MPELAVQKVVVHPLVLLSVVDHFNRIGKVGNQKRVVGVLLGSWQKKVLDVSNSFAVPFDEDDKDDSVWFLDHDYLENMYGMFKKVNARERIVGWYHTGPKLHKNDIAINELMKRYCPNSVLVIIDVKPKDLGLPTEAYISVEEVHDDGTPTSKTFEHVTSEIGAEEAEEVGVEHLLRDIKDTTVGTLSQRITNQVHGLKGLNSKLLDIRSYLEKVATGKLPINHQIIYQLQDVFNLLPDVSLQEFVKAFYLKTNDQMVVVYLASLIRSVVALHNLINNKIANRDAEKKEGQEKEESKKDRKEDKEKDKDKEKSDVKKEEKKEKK
In short: as §1

UCHL1 = UCHL1 (UniProt P09936)
Sequence of UCHL1 (P09936 whole entry, looked up): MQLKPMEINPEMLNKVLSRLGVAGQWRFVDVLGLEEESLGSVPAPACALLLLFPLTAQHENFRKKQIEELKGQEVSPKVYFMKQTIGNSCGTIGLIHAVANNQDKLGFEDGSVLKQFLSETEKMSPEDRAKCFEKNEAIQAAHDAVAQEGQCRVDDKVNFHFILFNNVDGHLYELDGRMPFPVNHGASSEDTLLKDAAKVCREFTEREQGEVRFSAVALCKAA
In short: as §1

UCHL3 = biological target: T4, UCHL3 (UniProt P15374)
T4 sequence (whole entry): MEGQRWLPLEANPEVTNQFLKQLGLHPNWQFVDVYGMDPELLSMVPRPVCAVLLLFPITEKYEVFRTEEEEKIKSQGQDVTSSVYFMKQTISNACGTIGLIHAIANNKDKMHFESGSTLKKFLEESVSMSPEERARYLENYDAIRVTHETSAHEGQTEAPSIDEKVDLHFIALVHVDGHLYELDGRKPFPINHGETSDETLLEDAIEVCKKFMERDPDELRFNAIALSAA
In short: as §1

UCHL5 = biological target: T5, UCHL5 (UniProt Q9Y5K5)
T5 sequence (whole entry): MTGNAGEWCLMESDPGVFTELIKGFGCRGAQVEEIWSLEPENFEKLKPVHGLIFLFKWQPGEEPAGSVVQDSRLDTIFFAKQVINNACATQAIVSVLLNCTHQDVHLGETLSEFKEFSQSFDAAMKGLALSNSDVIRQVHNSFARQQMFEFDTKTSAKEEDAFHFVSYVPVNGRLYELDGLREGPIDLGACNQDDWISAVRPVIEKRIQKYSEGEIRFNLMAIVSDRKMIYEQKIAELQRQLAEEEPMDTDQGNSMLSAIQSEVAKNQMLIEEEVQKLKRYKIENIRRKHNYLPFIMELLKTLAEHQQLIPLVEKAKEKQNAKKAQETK
In short: as §1

USP10 = USP10 (UniProt Q14694)
Sequence of USP10 (Q14694 whole entry): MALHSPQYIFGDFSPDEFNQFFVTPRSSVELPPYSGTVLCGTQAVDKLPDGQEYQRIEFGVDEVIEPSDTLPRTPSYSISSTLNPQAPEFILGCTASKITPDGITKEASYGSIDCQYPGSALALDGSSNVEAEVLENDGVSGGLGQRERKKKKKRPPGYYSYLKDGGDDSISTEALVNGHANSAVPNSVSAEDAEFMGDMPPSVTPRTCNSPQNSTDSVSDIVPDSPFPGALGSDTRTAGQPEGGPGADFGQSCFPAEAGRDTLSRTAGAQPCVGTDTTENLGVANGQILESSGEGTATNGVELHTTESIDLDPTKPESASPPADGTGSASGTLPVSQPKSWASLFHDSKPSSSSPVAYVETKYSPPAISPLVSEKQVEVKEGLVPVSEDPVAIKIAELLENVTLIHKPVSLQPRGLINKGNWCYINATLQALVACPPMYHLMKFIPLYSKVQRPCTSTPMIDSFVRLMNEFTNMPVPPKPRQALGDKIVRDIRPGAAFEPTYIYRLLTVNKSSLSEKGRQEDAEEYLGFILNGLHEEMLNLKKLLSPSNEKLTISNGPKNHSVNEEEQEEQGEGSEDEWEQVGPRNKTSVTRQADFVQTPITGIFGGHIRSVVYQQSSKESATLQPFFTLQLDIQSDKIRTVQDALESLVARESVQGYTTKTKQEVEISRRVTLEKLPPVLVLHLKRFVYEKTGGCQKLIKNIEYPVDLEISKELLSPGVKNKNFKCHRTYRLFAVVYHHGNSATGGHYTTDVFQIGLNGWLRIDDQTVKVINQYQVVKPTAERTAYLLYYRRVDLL
In short: as §1

USP15 = biological target: T6, USP15 (UniProt Q9Y4E8)
T6 sequence (whole entry): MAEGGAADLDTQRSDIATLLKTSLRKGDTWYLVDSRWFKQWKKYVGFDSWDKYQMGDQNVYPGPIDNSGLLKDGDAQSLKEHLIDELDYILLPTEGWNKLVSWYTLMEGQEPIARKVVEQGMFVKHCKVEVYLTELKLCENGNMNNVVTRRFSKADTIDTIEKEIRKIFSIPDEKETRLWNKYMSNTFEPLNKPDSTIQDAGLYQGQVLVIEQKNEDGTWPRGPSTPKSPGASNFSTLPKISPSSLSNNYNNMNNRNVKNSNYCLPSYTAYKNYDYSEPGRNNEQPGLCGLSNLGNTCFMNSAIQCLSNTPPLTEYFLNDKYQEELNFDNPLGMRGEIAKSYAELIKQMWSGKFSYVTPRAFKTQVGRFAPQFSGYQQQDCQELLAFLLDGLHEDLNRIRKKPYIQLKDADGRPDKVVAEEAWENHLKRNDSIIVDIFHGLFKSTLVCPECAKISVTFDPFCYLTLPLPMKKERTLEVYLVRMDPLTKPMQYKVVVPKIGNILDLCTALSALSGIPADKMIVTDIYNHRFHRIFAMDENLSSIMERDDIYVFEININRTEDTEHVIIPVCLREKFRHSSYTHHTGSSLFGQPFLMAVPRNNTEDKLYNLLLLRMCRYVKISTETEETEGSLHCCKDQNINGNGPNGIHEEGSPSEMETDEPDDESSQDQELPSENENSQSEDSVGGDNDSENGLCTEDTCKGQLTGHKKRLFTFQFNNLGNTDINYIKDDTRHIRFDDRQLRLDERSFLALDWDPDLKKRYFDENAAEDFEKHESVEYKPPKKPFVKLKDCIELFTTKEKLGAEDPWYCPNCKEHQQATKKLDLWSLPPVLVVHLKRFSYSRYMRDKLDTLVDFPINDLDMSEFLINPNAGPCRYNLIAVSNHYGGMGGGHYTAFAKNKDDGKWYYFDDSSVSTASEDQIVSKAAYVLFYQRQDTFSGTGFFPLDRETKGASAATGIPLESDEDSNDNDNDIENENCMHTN
In short: as §1

USP16 = USP16 (UniProt Q9Y5T5)
Sequence of USP16 (Q9Y5T5 whole entry, looked up): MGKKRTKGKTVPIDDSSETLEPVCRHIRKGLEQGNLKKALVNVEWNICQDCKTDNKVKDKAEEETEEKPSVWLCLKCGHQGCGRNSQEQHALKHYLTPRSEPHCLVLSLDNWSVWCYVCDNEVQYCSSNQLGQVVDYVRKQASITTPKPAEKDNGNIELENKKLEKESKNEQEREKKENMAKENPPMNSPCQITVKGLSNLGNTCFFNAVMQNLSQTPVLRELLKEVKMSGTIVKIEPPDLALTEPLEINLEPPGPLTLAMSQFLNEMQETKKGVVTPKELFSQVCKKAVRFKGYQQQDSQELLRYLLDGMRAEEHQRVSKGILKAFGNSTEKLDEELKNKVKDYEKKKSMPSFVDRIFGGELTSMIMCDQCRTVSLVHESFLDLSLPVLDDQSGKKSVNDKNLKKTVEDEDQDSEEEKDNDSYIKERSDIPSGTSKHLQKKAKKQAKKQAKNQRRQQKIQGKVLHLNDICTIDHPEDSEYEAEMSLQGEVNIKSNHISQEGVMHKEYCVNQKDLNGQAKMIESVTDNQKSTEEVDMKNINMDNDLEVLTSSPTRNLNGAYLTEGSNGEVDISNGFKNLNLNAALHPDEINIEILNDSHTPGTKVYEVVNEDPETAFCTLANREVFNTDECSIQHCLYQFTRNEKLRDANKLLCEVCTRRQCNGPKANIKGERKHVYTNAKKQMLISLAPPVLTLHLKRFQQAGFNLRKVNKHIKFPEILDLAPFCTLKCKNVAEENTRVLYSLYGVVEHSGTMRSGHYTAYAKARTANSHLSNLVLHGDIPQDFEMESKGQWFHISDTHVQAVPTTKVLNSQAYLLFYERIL
In short: as §1

Measured: log2 ratio of Biotin-Ahx-Ub-VS probe labelling

CCC(NC(=O)CCl)c1ccc(Cl)cc1 (stereo not given)
inactive: OTUD6B 0.0691 | PRPF8 0.164 | PSMD7 -0.0211 | UCHL3 0.495 | UCHL5 -0.175 | USP10 -0.0683 | USP15 -0.0837 | USP16 -0.0971
active: OTUD7B -1.12 | UCHL1 -1.12
